PubChem BioAssay (NCI)
About 79,000 compounds went through this panel and 15% of them were active in at least one assay; those are over-represented in the sample as a whole. Cut-off read from the data, not from the text of the source: active = growth inhibition above about 70%; inactive = the rest.

Legend:
[1] = NCI Yeast Anticancer Drug Screen. Data for the rad50 strain (AID 155);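 note: 0% = growth of vehicle-only cultures of the same strain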; details: S. cerevisiae rad50 strain growth inhibition; at 50.0 µM; stronger effect = higher value
How it was run: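 Genetically altered yeast (DNA repair pathway); compound treatment; growth inhibition vs vehicle ctrl.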

[2] = NCI Yeast Anticancer Drug Screen. Data for the mec2-1 strain (AID 157); details: S. cerevisiae mec2-1 strain, at 50.0 µM, stronger effect = higher value
How it was run: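 Cells of the genetically defined mec2-1 yeast strain are incubated with test compound. Inhibition of growth is calculated against vehicle-treated controls.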

[3] = NCI Yeast Anticancer Drug Screen. Data for the sgs1 mgt1 strain (AID 161);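 note: 0% = growth of cultures given vehicle only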; details: S. cerevisiae sgs1 mgt1 strain, at 50.0 µM, stronger effect = higher value
How it was run: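 Read-out: growth inhibition vs vehicle controls. Cells: mutant yeast strain deficient in DNA damage repair.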

[4] = NCI Yeast Anticancer Drug Screen. Data for the cln2 rad14 strain (AID 165);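 note: 0% = growth equal to vehicle treated cultures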; details: S. cerevisiae cln2 rad14 strain, at 50.0 µM, stronger effect = higher value
How it was run: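 The screen exposed genetically defined yeast (cln2 rad14) to test compounds and scored growth inhibition relative to vehicle-treated controls.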

[5] = NCI Yeast Anticancer Drug Screen. Data for the bub3 strain (AID 167); details: S. cerevisiae bub3 mutant strain, at 50.0 µM, stronger effect = higher value
How it was run: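 Yeast carrying a defined mutation is treated with each compound, and growth is compared with that of vehicle-exposed cells to give inhibition.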

[6] = NCI Yeast Anticancer Drug Screen. Data for the mlh1 rad18 strain (AID 175); details: S. cerevisiae mlh1 rad18 strain growth inhibition; at 50.0 µM; stronger effect = higher value
How it was run: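 Compound-treated yeast growth, normalised to vehicle controls. Strain bears defined DNA repair mutations.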

Measured: growth inhibition

COC(=O)C1CC(=O)c2cc(OC)ccc2C1 (stereo not given)
inactive: [1] -1.85% | [2] 2.8% | [3] -7.7% | [4] 6.05% | [5] -7.75% | [6] -27.1%

CC(=O)N=C1N(/C=C2\C(=O)Oc3ccccc3C2=O)C(=O)/C(=C/c2ccc3c(c2)OCO3)N1C
inactive: [1] 21.6% | [2] -5.55% | [3] 5.25% | [4] 9.4% | [5] -6.35% | [6] 10.5%

COc1cc([C@@H]2c3cc4c(cc3[C@H](OC(=O)CCCC(=O)O)[C@H]3COC(=O)[C@H]23)OCO4)cc(OC)c1OC
inactive: [1] 26.2% | [2] 23.2% | [3] 38.5% | [4] 32.3% | [5] 10.9% | [6] 33.6%

COC(=O)C1=C(CO)C2C=CC1C2 (stereo not given)
inactive: [1] 3.25% | [2] 26.1% | [3] -1.1% | [4] 6.55% | [5] 6.15% | [6] 6.7%

Cc1ccc(S(=O)(=O)Oc2ccccc2C(=O)O)cc1
inactive: [1] -7.9% | [2] -14.7% | [3] -12.3% | [4] -55.3% | [5] 14.4% | [6] -13.5%

N/N=C(\C(=O)Nc1c(Cl)cc([N+](=O)[O-])cc1Cl)C(c1cnc2ccc([N+](=O)[O-])cc2n1)[N+](=O)[O-] (stereo not given)
inactive: [1] -38.7% | [2] 0.7% | [3] 10.4% | [4] 15.1% | [5] -23.5% | [6] -26.6%

Cc1noc2ncnc(NCCCN(C)C)c12
inactive: [1] 13.4% | [2] 4.3% | [3] -0.8% | [4] -6.95% | [5] 1.55% | [6] -0.9%

CC(=O)N1CCc2[nH]c3ccccc3c2CC1
inactive: [1] 10.9% | [2] -7.05% | [3] -4.55% | [4] 21.8% | [5] -3.1% | [6] 16.2%

O=C(N/N=C1\CCc2ccccc2C1)N/N=C1\CCc2ccccc2C1
inactive: [1] 20.4% | [2] 17.1% | [3] 11.7% | [4] -5.85% | [5] -18.9% | [6] 9.6%

COc1nc2ccccc2c(=O)[nH]1
inactive: [1] -6.7% | [2] -5.2% | [3] -6.05% | [4] 0.1% | [5] 2% | [6] 6.5%

O=c1c2c(-c3cc(-c4ccccc4)nc4[nH]n(-c5ccccc5)c(=O)c34)cc(-c3ccccc3)nc2[nH]n1-c1ccccc1
inactive: [1] 0.45% | [2] -6.2% | [3] 0.35% | [4] -38.5% | [5] 4.85% | [6] -22.6%

C=C(C)CS(=O)(=O)Cc1ccccc1
inactive: [1] 14.6% | [2] -10.1% | [3] -1.8% | [4] -40.9% | [5] -4.55% | [6] 7.6%

CC(C)(CO)NCC(O)CS(=O)(=O)O (stereo not given)
inactive: [1] -30.8% | [2] -16.6% | [3] -9% | [4] -61% | [5] 4.25% | [6] 0.4%

COc1ccc(N2C(=O)C(=O)C3(CCCCC3)C2=O)c2ccccc12
inactive: [1] -6.15% | [2] -25.7% | [3] -16% | [4] 10.8% | [5] 1.05% | [6] 0.3%

CN(C)CC1CCC(=C2CCCC2)C1=O (stereo not given)
inactive: [1] -8.9% | [2] -10.7% | [3] 11.8% | [4] 6.2% | [5] 3.6% | [6] 20.6%

CCOC(=O)C1=C(C)N[C@H](c2ccccc2[N+](=O)[O-])N[C@H]1c1ccccc1[N+](=O)[O-]
inactive: [1] 22.2% | [2] 19.7% | [3] 19.9% | [4] 7% | [5] 1.45% | [6] 9.25%

COc1ccc(C(CC(=O)O)c2cc3c(cc2OC)OCO3)cc1 (stereo not given)
inactive: [1] -4% | [2] -9.85% | [3] 3.8% | [4] 0.25% | [5] 1.1% | [6] -1.75%

N#Cc1ccc2c(c1)Sc1ccccc1N2
inactive: [1] 7.5% | [2] 3.05% | [3] -2.9% | [4] -43.4% | [5] -31% | [6] 21.7%

c1ccc(CNc2ncncc2-c2ccccc2)cc1
inactive: [1] 2.75% | [2] 3.85% | [3] 17.4% | [4] 9.1% | [5] 1.6% | [6] 5.15%

O=C(CNc1ccccc1[N+](=O)[O-])Nn1cnc2ccc(S(=O)(=O)Nc3ccccc3[N+](=O)[O-])cc2c1=O
inactive: [1] 25.8% | [2] -1.25% | [3] 39.8% | [4] 15.1% | [5] 21.2% | [6] 28.5%
